PubChem BioAssay
The source made the active and inactive calls.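 Rule for the calls, unless noted: active = NADPH fluorescence slope more negative than the mean of all samples by about 3 SD, 99.7% confidence; inactive = the rest.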

Key:
[1] = inhibitors of TNFa-induced NFkB p65 translocation, primary screen, imaging, HUVEC, MLSMR starter and 10KST1 sets (AID 438;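 active = inhibition above 20% together with a positive visual image hit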;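 note: compound added about 3h40 before a 20 min TNFalpha stimulation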;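 for inhibition: signal is the nuclear over cytoplasmic p65 intensity ratio per well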); settings: HUVEC TNFa-induced p65 nuclear translocation; cell count: measured here: nuclei count (cytotoxicity indicator), at 2.08 µM; inhibition: at 2 µM, stronger effect = higher value, 0% TNFa-plus-vehicle, 100% no-TNFa wells
[2] = reduction of polyQ htt aggregates in cells – imaging, exon1htt(103Q)mCFP cells, high-content imaging, primary screen (AID 483;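 active = visual image review flags a hit and inhibition of aggregation exceeds 20%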;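 note: compound exposure lasted 3 days before fixation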;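 for nuclei count: percent of the per-plate median nuclei count of sample wells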); settings: exon1htt(103Q)mCFP cell line, aggregate imaging, at 2 µM; inhibition of aggregation: stronger effect = higher value; nuclei count: measured here: cell count, toxicity
[3] = endothelial E-selectin expression blockers – imaging, HUVEC, immunofluorescence, MLSMR starter and 10KST1 sets, primary screen (AID 487;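 active = visually confirmed hit in the image check and inhibition above 20%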;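 for inhibition: signal is fraction of cell area covered by stained E-selectin grains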;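 for nuclei count: 100% = median nuclei count of all wells on the same plate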); settings: HUVEC TNFalpha-induced E-selectin immunofluorescence imaging, at 2 µM; inhibition: stronger effect = higher value; nuclei count: measured here: cell number, toxicity
[4] = molecular target: Voltage-gated potassium channel subunit beta-2 (Rattus norvegicus) (UniProt P62483); experiment: inhibitors of rat Kvbeta2 reductase activity – biochemical, NADPH fluorescence, primary screen (AID 622;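 active = fluorescence slope higher than the sample average by over 3 SD, cut at about -0.22 in these data, passing the limit was not always enough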;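 note: slope of raw intensity against log time taken from 70 to 1610 s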); settings: recombinant KvBeta, 4-cyanobenzaldehyde reduction, at 10 µM, stronger effect = higher value
[5] = molecular target: Voltage-gated potassium channel subunit beta-2 (Rattus norvegicus) (UniProt P62483); experiment: enhancers of rat Kvbeta2 NADPH turnover – biochemical, NADPH fluorescence, primary screen (AID 623); settings: Recombinant KvBeta, NADPH fluorescence decrease slope, 10 min; at 10 µM; stronger effect = lower value;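 note: fluorescence intensity change per second fitted from 20 to 320 s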
[6] = molecular target: Alpha-2C adrenergic receptor (Homo sapiens) (UniProt P18825); experiment: compounds altering alpha2C-coupled GIRK flux – cell-based, HEK293 alpha2C/GIRK1/2, thallium flux, primary screen (AID 624;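 active = fluorescence slope after compound addition differing from the mean of all screened samples at 99.7% confidence, in either direction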;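 note: slope of fluorescence ratio to pre-addition baseline per second over 15 to 24 s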); settings: thallium flux BTC fluorescence, at 10 µM, actives lie on both sides
[7] = blockers of RIG-like receptor reporter activation – cell-based, Sendai virus stimulus, luciferase, 10K MLSCN set, TLR/RLR signaling modifier project, primary screen (AID 602276;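 active = inhibition at or above 50% at 10 µM; inactive = inhibition below 50%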;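 note: firefly luciferase from ISG56 promoter only with Renilla not read in this screen; 0% = Sendai virus plus DMSO and 100% = medium plus DMSO without virus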); settings: HEK293 RL24 IRF3 luciferase reporter, at 10 µM, stronger effect = higher value
[8] = TLR3 IRF3 reporter activation blockers – cell-based, poly I:C stimulus, luciferase, 10K MLSCN set, primary screen (AID 602277;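 active = inhibition of the reporter signal at or above 50%; inactive = inhibition below 50%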); settings: HEK293-TLR3 RL24 IRF3 luciferase reporter, at 10 µM, stronger effect = higher value

Sequence of Alpha-2C adrenergic receptor (Homo sapiens) (P18825 whole entry, looked up): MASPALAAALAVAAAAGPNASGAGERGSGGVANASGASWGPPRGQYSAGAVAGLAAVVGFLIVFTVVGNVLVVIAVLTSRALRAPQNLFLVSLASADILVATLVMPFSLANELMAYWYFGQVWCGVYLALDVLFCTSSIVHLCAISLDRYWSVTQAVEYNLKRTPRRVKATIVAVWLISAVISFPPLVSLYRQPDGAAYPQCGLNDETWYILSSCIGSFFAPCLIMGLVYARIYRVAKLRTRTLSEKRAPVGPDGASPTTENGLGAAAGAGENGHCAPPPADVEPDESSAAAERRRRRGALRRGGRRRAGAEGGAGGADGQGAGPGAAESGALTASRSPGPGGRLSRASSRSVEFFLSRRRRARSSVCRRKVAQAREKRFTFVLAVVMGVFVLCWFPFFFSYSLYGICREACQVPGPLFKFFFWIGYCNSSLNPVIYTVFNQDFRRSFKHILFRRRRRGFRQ
Sequence of Voltage-gated potassium channel subunit beta-2 (Rattus norvegicus) (P62483 whole entry, looked up): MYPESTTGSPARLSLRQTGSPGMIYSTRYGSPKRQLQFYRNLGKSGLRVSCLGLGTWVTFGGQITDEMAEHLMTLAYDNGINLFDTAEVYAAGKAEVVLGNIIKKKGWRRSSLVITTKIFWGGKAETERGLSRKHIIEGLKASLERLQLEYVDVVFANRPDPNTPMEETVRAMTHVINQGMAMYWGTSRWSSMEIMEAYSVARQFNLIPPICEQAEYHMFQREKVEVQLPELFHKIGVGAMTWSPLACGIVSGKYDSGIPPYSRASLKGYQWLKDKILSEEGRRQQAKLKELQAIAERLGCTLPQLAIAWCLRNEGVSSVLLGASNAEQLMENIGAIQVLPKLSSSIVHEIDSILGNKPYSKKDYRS

Row | Compound | cell count [1] | inhibition [1] | inhibition of aggregation [2] | nuclei count [2] [%] | inhibition [3] | nuclei count [3] [%] | fluorescence slope [4] | NADPH fluorescence slope [5] | slope [6] | inhibition [7] | inhibition [8]
1 | CCn1c(NC(=O)c2cccc(Cn3cc(Cl)cn3)c2)nc2ccccc21 | 598 | 4% (inactive) | 13.3% (inactive) | 81.8 | -45.1% (inactive) | 110 | -0.506 (inactive) | -5.4e-05 (inactive) | 0.0059 (inactive) | -3.99% (inactive) | -9.89% (inactive)
2 | O=C(CCS(=O)(=O)c1cccc2nsnc12)NCc1ccccc1 | 718 | 3.1% (inactive) | -14.8% (inactive) | 93.6 | -24.5% (inactive) | 114 | -0.567 (inactive) | 3.6e-05 (inactive) | 0.00505 (inactive) | -2.94% (inactive) | 5.74% (inactive)
3 | CCCN1CCN(C(=O)Cn2c(=O)oc3cc(S(=O)(=O)NCc4ccccc4)ccc32)CC1 | 809 | 1.6% (inactive) | -16.6% (inactive) | 117 | -19.9% (inactive) | 114 | -0.51 (inactive) | -2.7e-05 (inactive) | 0.00639 (inactive) | 8.82% (inactive) | 23.8% (inactive)
4 | Cc1nc2sc(C(c3cccs3)N3CCOCC3)c(O)n2n1 (centres undefined) | 591 | -0.3% (inactive) | -28.8% (inactive) | 112 | -5.1% (inactive) | 115 | -0.553 (inactive) | -4.2e-05 (inactive) | 0.00703 (inactive) | 9.99% (inactive) | 32.1% (inactive)
5 | CCOc1cccc(/C(O)=C2/C(=O)C(=O)N(CCN3CCOCC3)C2c2cccnc2)c1 (centres undefined) | 733 | -1.1% (inactive) | -4.6% (inactive) | 104 | -18.1% (inactive) | 97.6 | -0.421 (inactive) | -5e-05 (inactive) | 0.00281 (inactive) | 14.8% (inactive) | 28.3% (inactive)
6 | CNC(=O)c1ccsc1NC(=O)CN1C(=O)CCC1=O | 469 | -5.4% (inactive) | 10.7% (inactive) | 90.3 | 4.8% (inactive) | 113 | -0.451 (inactive) | -5.2e-05 (inactive) | 0.00494 (inactive) | 6.37% (inactive) | 28.8% (inactive)
7 | CC(=O)OCCNc1cc(N2CCN(C)CC2)c2noc3c2c1C(=O)c1ccccc1-3 | 746 | 1.6% (inactive) | -43.5% (inactive) | 114 | -15.4% (inactive) | 111 | -0.58 (inactive) | -2.8e-05 (inactive) | 0.00388 (inactive) | 27.6% (inactive) | 21.4% (inactive)
8 | CN(C)CCCN1C(=O)CSC1c1ccccc1 (centres undefined) | 607 | -8.9% (inactive) | 30.6% (inactive) | 93.9 | -57.4% (inactive) | 104 | -0.541 (inactive) | -3e-05 (inactive) | 0.00787 (inactive) | 4.6% (inactive) | 35.9% (inactive)
9 | Cc1ccc(Cl)cc1N1CCN(C(=O)C2CCCN(S(=O)(=O)c3cnc[nH]3)C2)CC1 (centres undefined) | 563 | 10.1% (inactive) | -1.2% (inactive) | 102 | -74.4% (inactive) | 126 | -0.532 (inactive) | -2.9e-05 (inactive) | 0.00714 (inactive) | -6.79% (inactive) | 3.89% (inactive)
10 | O=C(NCCc1c[nH]c2ccccc12)c1ccc(S(=O)(=O)NCc2ccco2)cc1 | 398 | 9.3% (inactive) | 14.7% (inactive) | 89.6 | -42.9% (inactive) | 98.6 | -0.578 (inactive) | -2.7e-05 (inactive) | 0.00486 (inactive) | 15.3% (inactive) | 30.7% (inactive)
11 | COc1cc(NC(=O)Cc2ccccc2OC)cc(OC)c1 | 575 | -4.8% (inactive) | 9.8% (inactive) | 81.8 | -96.9% (inactive) | 87.6 | -0.452 (inactive) | -2e-05 (inactive) | 0.00483 (inactive) | -19% (inactive) | -15% (inactive)
12 | NCCCCCc1nnc(SC/C=C/c2ccccc2)o1 | 396 | -9.8% (inactive) | 3% (inactive) | 69.1 | 20.9% (inactive) | 94 | -0.488 (inactive) | -4.2e-05 (inactive) | 0.00602 (inactive) | 14.3% (inactive) | 12.7% (inactive)
13 | Cc1nc(SCC(=O)CC(=O)OC(C)C)c(C#N)c(C)c1C | 718 | -3.5% (inactive) | -22.8% (inactive) | 118 | 34.6% (inactive) | 99.8 | -0.332 (inactive) | 1.6e-05 (inactive) | 0.00527 (inactive) | 5.7% (inactive) | -3.09% (inactive)
14 | O=C(NCc1nc2ccccc2[nH]1)c1ccc(Cl)c(S(=O)(=O)N2CCCC2)c1 | 594 | -15.4% (inactive) | -35.2% (inactive) | 101 | 47% (inactive) | 112 | -0.531 (inactive) | 2.5e-05 (inactive) | 0.00466 (inactive) | -7.84% (inactive) | -15.6% (inactive)
